Assay results published in PubChem BioAssay (NCATS).
Records with an inconclusive call do not appear. The source made the active and inactive calls. Unless noted, calls follow the shape of the dose curve; as a rule, active = well fitted curve in the direction sought with a large enough effect; inconclusive = small, poorly fitted or top-dose-only effect, or another doubt; inactive = no such curve, though single readings can be large; an effect the other way counts as inactive or inconclusive.

Key:
[1] = molecular target: Lysosomal acid glucosylceramidase (Homo sapiens) (UniProt P04062); test: Glucocerebrosidase-p2 (AID 348; in the data active = potency below about 10 µM; also: potency is read from the fitted curve at half-maximal effect); settings: purified GBA, blue fluorogenic substrate, 40 min
Method in brief: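 Compounds titrated from 0.6 nM upwards against 0.2 nM enzyme in pH 5.9 citric acid/KH2PO4, taurocholate, tween-20; blue fluorogenic substrate 80 uM, 40 min room temperature, stopped and read Ex 365/Em 440 for AC50.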

[2] = AP1 Signaling Pathway (AID 357; active = well fitted curve in either direction with a large enough effect, not every such curve was filed as active;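 also: ME-180 reporter cells stimulated with EGF at its EC50 level; % is scaled to controls: 0 for no effect and ±100 for the full control effect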); settings: ME-180 AP-1-bla reporter, EGF-induced, beta-lactamase ratio, 5 h; at 7.69 µM (top of the series) unless noted
Method in brief: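 Modulation of EGF-driven AP-1 transcription was assessed with a beta-lactamase reporter in ME-180 cells. Compound and EC50 EGF were co-incubated 5 hours at 37 °C before 2.5-hour CCF4 loading at room temperature and dual-emission reading.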

[3] = molecular target: Cytochrome P450 1A2 (Homo sapiens) (UniProt P05177); test: p450-cyp1a2 (AID 410; calls by dose curve; also: potency is read from the fitted curve at half-maximal effect;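 as to activity change, negative = inhibition: -100% = full effect of reference inhibitor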); settings: recombinant CYP1A2, luciferin-ME demethylation, luminescence; series mostly up to 57 µM
Method in brief: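 Inhibition was calculated relative to 57 uM furafylline (full inhibition). The reaction used human CYP1A2 at 20nM with Luciferin-ME at its Km, 100uM, driven by an NADPH-regenerating system for 60 min at room temperature.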

[4] = NFAT Signaling Pathway (AID 444; active = well fitted curve in either direction with a large enough effect, not every such curve was filed as active;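 also: carbachol stimulus at about its EC50 of 1 µM final; % is scaled to controls: 0 for no effect and ±100 for the full control effect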); settings: Jurkat NFAT-bla M1, carbachol, beta-lactamase ratio, 5 h; at 7.69 µM (top of the series) unless noted
Method in brief: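 Jurkat cells carrying an NFAT-driven β-lactamase reporter and co-transfected muscarinic M1 receptor were treated with compound plus carbachol (1 uM final, an EC50 level) for 5 h at 37 °C. CCF4 loading followed for 1 h at RT; 460/530 nm ratio gave %activity.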

[5] = Stat Signaling Pathway (AID 446; active = well fitted curve in either direction with a large enough effect, not every such curve was filed as active;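 also: ME-180 cervical cancer cells given 40 pM IL-6 alongside compound; SIE-controlled beta-lactamase reporter measured as 460/530 nm FRET emission ratio; % is scaled to controls: 0 for no effect and ±100 for the full control effect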); settings: ME-180 SIE beta-lactamase reporter, IL-6 stimulated, 5 h; at 7.69 µM (top of the series) unless noted
Method in brief: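 ME-180 SIE-bla cells; overnight plating; cpd + IL-6 40 pM, 5 h, 37 C; LiveBLAzer 2.5 h RT; 460/530 nm emission ratio. Normalized to 300 pM IL-6 and 125 nM JAK inhibitor controls.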

[6] = molecular target: Glucocorticoid receptor (Homo sapiens) (UniProt P04150); test: GR-GFP Redistribution (AID 450;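 active = compounds whose dose series gives a full or clear partial fitted curve of increased nuclear translocation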; also: potency is read from the fitted curve at half-maximal effect); settings: U2OS GR-GFP nuclear translocation, laser cytometry, 2 h
[7] = molecular target: Glucocorticoid receptor (Homo sapiens) (UniProt P04150); test: GR-EFC Redistribution (AID 451; calls by dose curve; also: potency is read from the fitted curve at half-maximal effect); settings: CHO-K1 GR-EFC translocation, beta-gal luminescence, 2 h
Method in brief: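 CHO-K1 cells stably expressing nuclear-localized β-gal enzyme acceptor and GR fused C-terminally to the enzyme donor fragment; ligand-driven nuclear translocation restores β-gal by complementation. Compounds titrated up to 46 uM final, 2 h at 37 °C; luminescence read.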

[8] = molecular target: Mitogen-activated protein kinase 10 (Mus musculus) (UniProt Q61831); test: JNK3 AlphaScreen Assay (AID 530; active = well fitted curve in either direction with a large enough effect, not every such curve was filed as active;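 also: kinase came from lysate of stimulated human HepG2 cells; signal reports phosphorylation of biotinylated GST-cJun 1-79 at Ser73 with 10 µM ATP; % is scaled to controls: 0 for no effect and ±100 for the full control effect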); settings: JNK3 lysate, c-Jun phosphorylation; series mostly up to 57.1 µM
Method in brief: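 JNK3 came from HepG2 lysates pre-activated with IL-1beta and TNF-alpha and phosphorylated biotinylated GST-cJun (1-79) at 10 uM ATP, pH 7.6, room temperature. Compounds were titrated. AlphaScreen signal used anti-phospho-cJun (Ser73) antibody.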

[9] = molecular target: 3',5'-cyclic-AMP phosphodiesterase 4B (Homo sapiens) (UniProt Q07343); test: qHTS Assay for Inhibitors of PDE-IV (AID 607; active = well fitted activation curve with a large enough effect in the main read-out, with a control signal flat, not every such curve was filed as active; also: % of control where 0% means no effect); settings: HEK293 ACTOne CNG channel cells, membrane potential fluorescence; series mostly up to 22.9 µM
Method in brief: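 ACTOne HEK293 cells carry a modified cAMP-gated CNG channel and express endogenous PDE4; plated 1000 cells/well, compounds up to 22.9 uM final. Membrane-potential dye fluorescence (ex 535/em 590) was read; parental cells received 10 uM forskolin + 100 uM RO 20-1724.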

[10] = qHTS Assay for Lipid Storage Modulators (AID 1519; calls by dose curve); settings: Drosophila S3 cells, BODIPY lipid droplet/cell ratio, laser cytometry, cells loaded with oleic acid; for activity change, negative = inhibition: at 57.5 µM (top of the series)
Method in brief: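 Cells seeded at 5,000 per well were treated with compounds over a concentration series and loaded with oleic acid (400 uM, as added). Lipid droplet fluorescence (488 nm excitation, 500-530 nm channel) was read by laser-scanning cytometry and normalized to 20 uM Triacsin C.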

[11] = molecular target: Dual specificity protein kinase CLK4 (Homo sapiens) (UniProt Q9HAZ1); test: qHTS Assay for Inhibitors of CDC-like Kinase 4 (Kinase-Glo Assay) (AID 1770); settings: recombinant Clk4, Kinase-Glo ATP depletion luminescence; series mostly up to 66.7 µM; also: % is scaled to controls: 0 for no effect and ±100 for the full control effect; nearly all actives have a fitted effect of over 65% in size
Method in brief: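 Substrate mix (RS peptide 100 uM, ATP 1 uM) dispensed, compound pinned in, then Clk4 added to 25 nM final. Incubated 4.5 h at RT; Kinase-Glo reagent added, luminescence read after 5 min.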

[12] = molecular target: Dual specificity protein kinase CLK4 (Homo sapiens) (UniProt Q9HAZ1); test: qHTS Assay for Inhibitors of CDC-like Kinase 4 (ADP-Glo Assay) (AID 1771); settings: recombinant CLK4, ADP-Glo luminescence; series mostly up to 80 µM; also: % is scaled to controls: 0 for no effect and ±100 for the full control effect; nearly all actives have a fitted effect of over 70% in size
Method in brief: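 Kinase reaction: Clk4 at 25 nM, RS repeat peptide substrate at 100 uM, ATP at 1 uM, 1 hr, room temperature. Product ADP detected as luciferase signal via ADP-Glo.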

[13] = molecular target: Dual specificity protein kinase CLK4 (Homo sapiens) (UniProt Q9HAZ1); test: qHTS Assay for Inhibitors of CDC-like Kinase 4 (ADP-FP Assay) (AID 1795); settings: Transcreener ADP fluorescence polarization; series mostly up to 50 µM;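 also: recombinant human CLK4 phosphorylating RS repeat peptide at 1 µM ATP; % is scaled to controls: 0 for no effect and ±100 for the full control effect; nearly all actives have a fitted effect of over 60% in size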
Method in brief: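 Clk4 6.25 nM; RS peptide 100 uM; ATP 1 uM; 25 mM Tris pH 7.5, 10 mM MgCl2; 1 h reaction. ADP detected via antibody/orange tracer FP displacement; TG003 positive control.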

[14] = molecular target: Ubiquitin carboxyl-terminal hydrolase 1 (Homo sapiens) (UniProt O94782); test: Inhibitors of USP1/UAF1: Pilot qHTS (AID 504865); settings: purified USP1/UAF1, Ub-rhodamine cleavage fluorescence; series mostly up to 54.9 µM;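 also: rhodamine fluorescence freed from ubiquitin-rhodamine substrate followed over time; top concentration of the series differs between compounds; % is scaled to controls: 0 for no effect and ±100 for the full control effect; nearly all actives have a fitted effect of over 35% in size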
Method in brief: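 In 50mM HEPES pH 7.8 containing 0.5mM EDTA, 1mM TCEP, 0.1 mg/ml BSA and 0.01% Tween-20, 1nM USP1/UAF1 is exposed to compound for 15 min, then Ub-Rho (150nM final) is added and fluorescence is read over time.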

[15] = Primary qHTS for small molecule stabilizers of the endoplasmic reticulum resident proteome: Secreted ER Calcium Modulated Protein (SERCaMP) assay (AID 1508630); settings: SH-SY5Y GLuc-SERCaMP (Gaussia luciferase released on ER calcium loss) secretion, thapsigargin, luminescence; series mostly up to 38.4 µM; also: % is scaled to controls: 0 for no effect and ±100 for the full control effect
Method in brief: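 GLuc-SERCaMP-expressing SH-SY5Y cells, pretreated 16 h with compound, are challenged with thapsigargin to empty ER calcium stores; after 4 h, coelenterazine is added directly to the medium and luminescence is imaged.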

[16] = molecular target: Cytochrome P450 2D6 (Homo sapiens) (UniProt P10635); test: qHTS Assay for Inhibitors and Substrates of Cytochrome P450 2D6 (AID 891); settings: recombinant CYP2D6, luciferin-ME EGE luminescence; series mostly up to 57.1 µM; also: potency is read from the fitted curve at half-maximal effect; nearly all actives have a fitted effect of over 60% in size
Method in brief: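 Human CYP2D6 (5 nM) with 30 uM Luciferin-ME EGE (at Km) in 100 mM KPO4, compound preincubated 10 min, then NADPH regeneration system for 60 min at room temperature. Luciferin read by luminescence; normalized to 1.43 uM quinidine.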

[17] = molecular target: Cytochrome P450 3A4 (Homo sapiens) (UniProt P08684); test: qHTS Assay for Inhibitors and Substrates of Cytochrome P450 3A4 (AID 884); settings: recombinant CYP3A4, Luciferin-PPXE luminescence; series mostly up to 57.1 µM; also: % is scaled to controls: 0 for no effect and ±100 for the full control effect; nearly all actives have a fitted effect of over 50% in size
Method in brief: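 20 nM human CYP3A4 with 25 uM Luciferin-PPXE (at KM) in 200 mM KPO4, preincubated 10 min with compound; NADPH regeneration started a 60 min RT reaction. Luciferin detected by luminescence, normalized to 57 uM ketoconazole as full inhibition.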

[18] = molecular target: Cytochrome P450 3A4 (Homo sapiens) (UniProt P08684); test: qHTS Assay for Activators of Cytochrome P450 3A4 (AID 885); settings: recombinant CYP3A4, Luciferin-PPXE luminescence, 60 min; series mostly up to 57.1 µM; also: nearly all actives have a fitted effect of over 65% in size
Method in brief: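 20nM CYP3A4 + 25uM Luciferin-PPXE (=KM), 200mM KPO4; cpd 10 min RT; NADPH regen, 60 min RT; stop w/ detection buffer, 20 min; luminescence. Normalized to 57 uM ketoconazole.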

[19] = measured here: cell count channel max response
[20] = measured here: lipid channel max response

Cytochrome P450 1A2 (Homo sapiens), sequence (P05177 whole entry, looked up): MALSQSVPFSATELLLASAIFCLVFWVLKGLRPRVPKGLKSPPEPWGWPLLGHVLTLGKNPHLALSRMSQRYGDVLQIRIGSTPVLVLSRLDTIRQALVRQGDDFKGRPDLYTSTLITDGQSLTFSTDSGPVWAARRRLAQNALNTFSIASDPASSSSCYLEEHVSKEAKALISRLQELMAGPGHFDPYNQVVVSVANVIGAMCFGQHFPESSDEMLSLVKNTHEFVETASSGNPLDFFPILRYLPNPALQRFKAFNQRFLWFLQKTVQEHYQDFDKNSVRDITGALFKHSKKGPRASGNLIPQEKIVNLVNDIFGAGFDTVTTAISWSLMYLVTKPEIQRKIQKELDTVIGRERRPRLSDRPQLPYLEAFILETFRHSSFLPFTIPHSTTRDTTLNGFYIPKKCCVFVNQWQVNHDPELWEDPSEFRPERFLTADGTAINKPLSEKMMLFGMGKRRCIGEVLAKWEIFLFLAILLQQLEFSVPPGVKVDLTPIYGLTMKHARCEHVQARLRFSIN
3',5'-cyclic-AMP phosphodiesterase 4B (Homo sapiens), sequence (Q07343 whole entry, looked up): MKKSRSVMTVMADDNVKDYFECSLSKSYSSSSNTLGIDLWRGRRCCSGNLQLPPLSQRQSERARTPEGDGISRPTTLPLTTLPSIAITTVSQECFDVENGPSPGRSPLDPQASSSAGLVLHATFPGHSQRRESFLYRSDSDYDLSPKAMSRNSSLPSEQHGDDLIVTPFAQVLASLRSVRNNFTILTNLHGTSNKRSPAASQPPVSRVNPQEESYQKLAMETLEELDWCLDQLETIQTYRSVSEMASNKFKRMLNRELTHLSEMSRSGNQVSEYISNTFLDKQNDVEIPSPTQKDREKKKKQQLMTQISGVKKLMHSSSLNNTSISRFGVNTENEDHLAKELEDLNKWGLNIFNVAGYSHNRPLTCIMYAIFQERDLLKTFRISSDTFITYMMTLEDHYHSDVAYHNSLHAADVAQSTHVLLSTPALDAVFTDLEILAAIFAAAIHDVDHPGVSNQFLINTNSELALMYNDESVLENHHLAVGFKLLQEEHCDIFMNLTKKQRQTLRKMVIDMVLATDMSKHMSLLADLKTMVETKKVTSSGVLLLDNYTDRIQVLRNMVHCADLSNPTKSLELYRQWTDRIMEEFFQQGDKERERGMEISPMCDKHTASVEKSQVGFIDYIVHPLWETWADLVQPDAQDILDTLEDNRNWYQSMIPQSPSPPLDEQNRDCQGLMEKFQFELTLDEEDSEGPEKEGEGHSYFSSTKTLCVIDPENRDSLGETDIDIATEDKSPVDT
Glucocorticoid receptor (Homo sapiens), sequence (P04150 whole entry, looked up, the tested form may be a part): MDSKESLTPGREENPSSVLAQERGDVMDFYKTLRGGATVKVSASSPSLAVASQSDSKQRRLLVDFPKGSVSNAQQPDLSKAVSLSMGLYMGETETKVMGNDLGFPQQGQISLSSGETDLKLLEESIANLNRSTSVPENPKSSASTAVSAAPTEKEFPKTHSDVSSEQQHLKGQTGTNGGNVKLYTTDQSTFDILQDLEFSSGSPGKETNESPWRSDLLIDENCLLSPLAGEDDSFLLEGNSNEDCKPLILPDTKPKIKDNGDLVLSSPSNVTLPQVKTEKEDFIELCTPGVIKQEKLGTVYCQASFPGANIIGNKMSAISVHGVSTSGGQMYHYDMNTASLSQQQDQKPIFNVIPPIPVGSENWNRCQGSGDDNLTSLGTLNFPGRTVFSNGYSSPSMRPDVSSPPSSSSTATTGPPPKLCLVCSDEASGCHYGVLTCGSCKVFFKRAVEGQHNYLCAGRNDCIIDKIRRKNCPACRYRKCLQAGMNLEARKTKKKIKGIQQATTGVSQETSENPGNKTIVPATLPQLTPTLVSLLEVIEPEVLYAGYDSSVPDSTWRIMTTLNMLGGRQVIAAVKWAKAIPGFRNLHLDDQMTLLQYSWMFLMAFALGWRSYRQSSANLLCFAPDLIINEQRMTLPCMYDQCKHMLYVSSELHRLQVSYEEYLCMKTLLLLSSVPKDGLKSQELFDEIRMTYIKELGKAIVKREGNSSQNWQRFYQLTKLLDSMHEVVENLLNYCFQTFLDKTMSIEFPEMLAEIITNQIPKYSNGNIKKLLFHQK
Dual specificity protein kinase CLK4 (Homo sapiens), sequence (Q9HAZ1 whole entry, looked up): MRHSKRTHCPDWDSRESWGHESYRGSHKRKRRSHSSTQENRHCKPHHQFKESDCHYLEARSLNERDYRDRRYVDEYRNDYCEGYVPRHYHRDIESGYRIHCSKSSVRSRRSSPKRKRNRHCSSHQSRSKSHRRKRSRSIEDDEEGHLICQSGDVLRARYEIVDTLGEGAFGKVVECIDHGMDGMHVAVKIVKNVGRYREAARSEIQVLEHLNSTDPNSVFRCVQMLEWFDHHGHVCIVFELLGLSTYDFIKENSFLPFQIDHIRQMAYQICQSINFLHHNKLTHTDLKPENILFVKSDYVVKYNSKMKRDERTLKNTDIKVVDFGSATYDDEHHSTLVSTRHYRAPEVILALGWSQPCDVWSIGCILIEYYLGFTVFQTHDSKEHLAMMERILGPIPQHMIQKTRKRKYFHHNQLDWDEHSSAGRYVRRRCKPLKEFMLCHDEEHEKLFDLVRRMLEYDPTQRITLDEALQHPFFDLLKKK
Lysosomal acid glucosylceramidase (Homo sapiens), sequence (P04062 whole entry, looked up): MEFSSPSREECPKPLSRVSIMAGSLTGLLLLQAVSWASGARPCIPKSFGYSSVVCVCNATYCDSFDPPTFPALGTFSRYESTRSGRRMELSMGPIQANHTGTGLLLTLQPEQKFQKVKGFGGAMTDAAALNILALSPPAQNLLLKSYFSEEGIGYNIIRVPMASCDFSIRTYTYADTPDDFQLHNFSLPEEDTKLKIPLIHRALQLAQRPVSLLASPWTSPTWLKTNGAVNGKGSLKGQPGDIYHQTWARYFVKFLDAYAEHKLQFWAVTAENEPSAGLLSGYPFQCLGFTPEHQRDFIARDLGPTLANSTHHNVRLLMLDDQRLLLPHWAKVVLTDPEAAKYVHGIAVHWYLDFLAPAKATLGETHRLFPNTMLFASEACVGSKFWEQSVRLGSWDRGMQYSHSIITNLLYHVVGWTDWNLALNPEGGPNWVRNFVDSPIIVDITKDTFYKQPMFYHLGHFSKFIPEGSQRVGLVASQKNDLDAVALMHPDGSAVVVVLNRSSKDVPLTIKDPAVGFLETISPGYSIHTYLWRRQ
Ubiquitin carboxyl-terminal hydrolase 1 (Homo sapiens), sequence (O94782 whole entry, looked up): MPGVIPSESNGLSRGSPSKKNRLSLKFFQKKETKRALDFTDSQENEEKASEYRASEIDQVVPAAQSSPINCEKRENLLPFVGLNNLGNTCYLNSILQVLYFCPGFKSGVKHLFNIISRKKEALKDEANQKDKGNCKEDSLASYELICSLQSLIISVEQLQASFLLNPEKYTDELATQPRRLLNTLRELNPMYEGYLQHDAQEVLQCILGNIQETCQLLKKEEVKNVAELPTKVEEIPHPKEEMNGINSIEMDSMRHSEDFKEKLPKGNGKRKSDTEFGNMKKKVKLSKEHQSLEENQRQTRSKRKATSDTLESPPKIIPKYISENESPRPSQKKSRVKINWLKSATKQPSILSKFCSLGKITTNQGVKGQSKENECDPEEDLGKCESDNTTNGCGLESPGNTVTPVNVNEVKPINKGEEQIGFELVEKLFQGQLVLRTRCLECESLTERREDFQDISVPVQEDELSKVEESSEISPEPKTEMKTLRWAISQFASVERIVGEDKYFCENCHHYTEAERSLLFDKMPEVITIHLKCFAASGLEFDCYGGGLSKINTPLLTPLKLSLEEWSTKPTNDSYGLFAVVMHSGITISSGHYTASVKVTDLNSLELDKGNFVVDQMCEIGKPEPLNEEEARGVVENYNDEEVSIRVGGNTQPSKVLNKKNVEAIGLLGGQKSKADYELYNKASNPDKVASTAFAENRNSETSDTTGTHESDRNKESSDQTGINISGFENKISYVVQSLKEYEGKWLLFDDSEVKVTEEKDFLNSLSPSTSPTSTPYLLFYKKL
Cytochrome P450 3A4 (Homo sapiens), sequence (P08684 whole entry, looked up): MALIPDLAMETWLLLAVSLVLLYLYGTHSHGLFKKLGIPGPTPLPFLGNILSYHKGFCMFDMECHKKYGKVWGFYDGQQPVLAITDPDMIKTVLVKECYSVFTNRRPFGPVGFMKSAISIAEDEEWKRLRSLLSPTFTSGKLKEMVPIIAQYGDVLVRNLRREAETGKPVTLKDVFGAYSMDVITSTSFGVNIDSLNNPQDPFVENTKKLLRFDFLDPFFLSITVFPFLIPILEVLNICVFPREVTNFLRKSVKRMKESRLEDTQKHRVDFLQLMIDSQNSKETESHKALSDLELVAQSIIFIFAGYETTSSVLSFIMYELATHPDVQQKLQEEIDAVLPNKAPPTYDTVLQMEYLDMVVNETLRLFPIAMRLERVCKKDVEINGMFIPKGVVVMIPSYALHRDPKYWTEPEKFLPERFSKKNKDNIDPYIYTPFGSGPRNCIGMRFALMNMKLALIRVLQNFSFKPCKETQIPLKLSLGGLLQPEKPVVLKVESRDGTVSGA
Cytochrome P450 2D6 (Homo sapiens), sequence (P10635 whole entry, looked up): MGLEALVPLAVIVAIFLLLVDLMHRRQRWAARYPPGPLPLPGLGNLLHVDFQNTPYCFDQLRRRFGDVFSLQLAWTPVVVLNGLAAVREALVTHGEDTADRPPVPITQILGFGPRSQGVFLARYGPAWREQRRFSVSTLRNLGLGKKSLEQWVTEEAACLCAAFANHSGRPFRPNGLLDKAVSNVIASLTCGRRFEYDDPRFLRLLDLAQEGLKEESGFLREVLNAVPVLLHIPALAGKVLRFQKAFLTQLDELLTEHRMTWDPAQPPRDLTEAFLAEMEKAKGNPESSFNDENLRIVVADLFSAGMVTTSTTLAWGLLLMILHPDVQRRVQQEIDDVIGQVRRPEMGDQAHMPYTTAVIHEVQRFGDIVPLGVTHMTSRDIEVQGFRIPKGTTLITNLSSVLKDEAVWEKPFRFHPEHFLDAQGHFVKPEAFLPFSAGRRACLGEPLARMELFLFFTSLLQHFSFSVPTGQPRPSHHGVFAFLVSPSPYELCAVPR

COc1ccc(-n2c(=O)c(-c3cn(C)c4ccccc34)nc3cnc(N4CCOCC4)nc32)cc1
9.94%: max response [10, 20]
inactive: Potency [1] > 11.4 µM | activity change, negative = inhibition [2] 11.1% | activity change, negative = inhibition [4] -2.62% | activity, negative = inhibition [5] 3.33% | Potency [6] > 9.22 µM | Potency [7] > 46 µM | outcome [8] | Potency [9] | activity change, negative = inhibition [10] 7.4% | Potency [11] | Potency [12] | Potency [13] | Potency [14] | Potency [15]
active: Potency [3] 31.6 µM
4.27%: max response [10, 19]

Cc1nc2cnc(N3CCOCC3)nc2n(C)c1=O
11.2%: max response [10, 19]
inactive: Potency [1] > 11.4 µM | activity change, negative = inhibition [2] -9.18% | activity change, negative = inhibition [4] 3.85% | activity, negative = inhibition [5] -2.49% | Potency [6] > 9.22 µM | Potency [7] > 46 µM | outcome [8] | Potency [9] | activity change, negative = inhibition [10] 4.73% | Potency [11] | Potency [12] | Potency [13] | Potency [14] | Potency [15]
active: Potency [3] 6.31 µM
13.5%: max response [10, 20]

CNc1cc(-c2ccccc2CN(C)C)ncn1
active: Potency [3] 31.6 µM | Potency [16] 0.631 µM
8.03%: max response [10, 20]
inactive: Potency [1] > 11.4 µM | activity change, negative = inhibition [2] 6.89% | activity change, negative = inhibition [4] -0.773% | activity, negative = inhibition [5] -3.02% | Potency [6] > 46 µM | Potency [7] > 46 µM | outcome [8] | Potency [9] | activity change, negative = inhibition [10] 2.26% | Potency [11] | Potency [12] | Potency [13] | Potency [14] | Potency [15]
7.6%: max response [10, 19]

Cc1ccccc1-c1cc(NCCN2CCOCC2)ncn1
-5.46%: max response [10, 20]
active: Potency [3] 31.6 µM
inactive: Potency [1] > 11.4 µM | activity change, negative = inhibition [2] -3.13% | activity change, negative = inhibition [4] -3.03% | activity, negative = inhibition [5] 2.72% | Potency [6] > 46 µM | Potency [7] > 46 µM | outcome [8] | Potency [9] | Potency [17] | activity change, negative = inhibition [10] -1.17% | Potency [11] | Potency [12] | Potency [13] | Potency [14] | Potency [15]
-3.29%: max response [10, 19]

Cc1cnc(CNc2ncncc2-c2c(C)noc2C)cn1
inactive: Potency [1] > 11.4 µM | activity change, negative = inhibition [2] 5.13% | Potency [3] | activity change, negative = inhibition [4] 1.67% | activity, negative = inhibition [5] -8% | Potency [6] > 46 µM | Potency [7] > 46 µM | outcome [8] | Potency [9] | Potency [18] | activity change, negative = inhibition [10] 5.43% | Potency [11] | Potency [12] | Potency [13] | Potency [14] | Potency [15]
31%: max response [10, 19]
35%: max response [10, 20]
